Reference: PubChem BioAssay AID686978 (National Center for Advancing Translational Sciences (NCATS), 2013)
The campaign covered roughly 420,000 compounds. About 64,000 (15%) were called active. Roughly 27% stayed inconclusive and do not appear here. The call rests on the fitted dose curve; in most records, active means well fitted inhibition curve with a large enough effect; inconclusive means small, poorly fitted or top-dose-only effect; inactive means flat fitted curve, though single readings scatter. Not all results are given here. Entries that show only a call come without a potency.

assay: qHTS for Inhibitors of human tyrosyl-DNA phosphodiesterase 1 (TDP1): qHTS in cells in absence of CPT; settings: DT40 Tdp1-/- hTDP1 cells, no CPT, ATP luminescence, 48 h; activity change, negative = growth inhibition: at 46.2 µM (top of the series); further: nearly all actives have a fitted effect of over 55% in size
How it was run: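 Readout: luminescence from CellTiter-Glo after 30 min in the dark at RT. Cells: DT40 Tdp1-/- with stable hTDP1, 400/well. Exposure: compounds alone, ≥48 hr, 37 °C.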
Potency means the concentration at half of the fitted maximal effect.

| SMILES | Potency |
| --- | --- |
| CCCCCCCC(=O)OC(CN1CCCCCC1)CN1CCCC1=O (centres undefined) | inactive |
| Fc1ccc2nc(-c3ccccc3)nc(SCc3nnc(-c4ccccc4)o3)c2c1 | 23.1 µM (active) |
| O=C(NNC(=O)c1ccc(Cl)cc1Cl)c1cccs1 | inactive |
| O=C(CSC1=Nc2ccccc2C2=NC(CC(=O)NCc3ccco3)C(=O)N12)NCc1ccco1 (centres undefined) | inactive |
| CCOc1ccc(CCNC(=O)c2c(C)oc3ncn(C)c(=O)c23)cc1 | inactive |
| CCc1nc2ccc(C(=O)N3CCN(S(=O)(=O)CC)CC3)cn2c1N(C=O)CCC(C)C | inactive |
| CC1C/C(=N/NC(=O)c2cccs2)CC(C)(C)C1 (centres undefined) | inactive |
| COc1ccc(-c2nnc(SCC(=O)NC3CCCCC3)o2)cc1OC | inactive |
| CC(=O)Nc1cccc(C(=O)OCC(=O)NCc2cc(C)c(O)c(C)c2)c1 | inactive |
| Cc1sc(NC(=O)C2=COCCO2)c(C#N)c1C | inactive |
| COc1cc(/C(=C/c2ccccc2)c2ccccc2)c2c(c1)oc1ccccc12 | inactive |
| Cc1nc(-c2ccc([N+](=O)[O-])cc2)c(-c2ccccc2)o1 | inactive |
| CCOC(=O)c1c(NC(=O)NC(C)(C)C)sc2c1CCN(C)C2 | inactive |
| Cc1cc(C)cc(OCC(=O)NNC(=O)CCN2C(=O)c3ccccc3C2=O)c1 | inactive |
| CCC(=O)NNc1cc(=O)c2c(=O)n(C)c(=O)n(C)c2[nH]1 | inactive |
| Cc1cccc(N2CCN(C(=O)c3cc4c(=O)oc5ccccc5c4s3)CC2C)c1 (centres undefined) | inactive |
| O=C(COc1ccccc1F)Nc1ccc(C(=O)OCc2cc(=O)n3nc(C4CC4)sc3n2)cc1 | inactive |
| COCCCNC(=S)N(Cc1ccccc1)Cc1ccc(F)cc1 | inactive |
| CN1CCN(S(=O)(=O)c2cccc(C(=O)Nc3cccc(S(N)(=O)=O)c3)c2)CC1 | inactive |
| COCCNC(=O)CCCN1C(=O)c2ccccc2Sc2ncccc21 | inactive |
| O=C(Cc1ccccc1)N1CCN(S(=O)(=O)c2ccc([N+](=O)[O-])cc2)CC1 | inactive |
| O=C(CSc1ccc([N+](=O)[O-])cn1)Nc1ccc(N2CCOCC2)cc1 | inactive |

| SMILES | Potency |
| --- | --- |
| O=C(CCN1C(=O)[C@@H]2Cc3ccccc3CN2C1=O)NCCc1ccccc1 | inactive |
| Cc1ccc(NC(=O)c2cccc(N(C)C)c2)cc1NC(=O)c1ccc(O)cc1 | inactive |
| Cc1ccc(-c2nc(-c3ccncc3)no2)c(C)c1 | inactive |
| COc1ccc2c(CC(=O)NNC(=O)c3ccccc3F)coc2c1 | inactive |
| COc1ccc2c(CC(=O)OCC(=O)NC(N)=O)coc2c1 | inactive |
| Cc1ccc(C)c(NC(=O)CCC(=O)NNC(=O)c2cccs2)c1 | inactive |
| COc1ccccc1CCCNC(=O)C1CCC(=O)N(CCN2CCOCC2)C1 (centres undefined) | inactive |
| COc1ccc(NC(=O)CN2C(=O)CSC2=O)cc1 | inactive |
| Cn1nnnc1NCc1ccc(Cl)c(Cl)c1 | inactive |
| COc1ccc(NC(=O)C2CCC(CNS(=O)(=O)c3csc(C(N)=O)c3)CC2)cc1OC (centres undefined) | inactive |
| C(#CCN1CCOCC1)CCCN1CCOCC1 | inactive |
| CC(C)(C)NCc1cc(Br)ccc1OC1CCCC1 | 16.4 µM (active) |
| COC(=O)C1=NNC2(c3ccc(C)cc3)C(=O)N(c3cccc(C)c3C)C(=O)C12 (centres undefined) | inactive |
| C/C(CC(=O)NC(C)(C)C)=N\NC(=O)c1ccco1 | inactive |
| Nc1c(Cl)cc(S(N)(=O)=O)cc1S(N)(=O)=O | inactive |
| COc1cccc(CNC(=O)CN2C(=O)NC(Cc3ccccc3)(c3ccccc3)C2=O)c1 (centres undefined) | inactive |
| Cc1cccc(-n2nc3c(c2NC(=O)c2cc4ccccc4o2)CS(=O)(=O)C3)c1 | inactive |
| N#Cc1cccc(-c2ccc3ncnc(NCc4cccs4)c3c2)c1 | 23.1 µM (active) |
| COc1ccc(CN2C(=O)C(CC(=O)NCc3cccc4ccccc34)CC(C(=O)N3CCOCC3)=C2C)cc1 (centres undefined) | inactive |
| CN1C(=O)c2ccc(NC(=O)c3c(F)c(F)c(F)c(F)c3F)cc2C1=O | inactive |
| CC(C)(C)NC(=O)NC(=O)COC(=O)Cc1c(F)cccc1Cl | inactive |
| O=C(N/N=C/c1ccccn1)C12CC3CC(CC(C3)C1)C2 | inactive |

| SMILES | Potency |
| --- | --- |
| Cc1ccc(Cl)c(OCC(=O)N2CCc3ccccc3C2)c1 | inactive |
| Cc1cccc(CCNS(=O)(=O)c2ccc3c(c2)NC(=O)CO3)c1 | inactive |
| CCN(CC(=O)Nc1c(F)cccc1F)C(=O)Cc1cccs1 | inactive |
| CCC(=O)N1CCc2cc(S(=O)(=O)NC(Cc3ccccc3)C(=O)NCc3ccc(C)cc3)ccc21 (centres undefined) | inactive |
| O=C(CNS(=O)(=O)c1ccc(Br)s1)NCc1ccc2c(c1)OCO2 | inactive |
| CCC(C)(C)c1ccc(Oc2ccc(NC(=O)COC(=O)C3=COCCO3)cc2)cc1 | 25.9 µM (active) |
| COC(=O)C1=C(C)N(c2ccc(C)cc2)/C(=C/c2ccc(O)cc2)C1=O | 20.6 µM (active) |
| CCCS(=O)(=O)Nc1c(C(=O)O)[nH]c2ccccc12 | inactive |
| Cc1nn(C)cc1C(=O)c1ccccc1 | inactive |
| Cn1c(SCc2ccc(F)cc2)nnc1-c1ccncc1 | inactive |
| CC1(C)OC(=O)C(=CNC(CO)C(=O)O)C(=O)O1 (centres undefined) | inactive |
| Cc1cn(C2OC[C@@H](O)[C@@H]2CO)c(=O)[nH]c1=O (some centres undefined) | inactive |
| CCOc1cc(CN2CCN(C(=O)CC(C)C)CC2)ccc1OC | inactive |
| COc1cc(OC)c(N(C)C(=O)c2cc3c(=O)oc4ccccc4c3s2)cc1Cl | inactive |
| COc1cccc(N2C(=O)CC(N3CCN(S(=O)(=O)c4ccccc4)CC3)C2=O)c1 (centres undefined) | inactive |
| CCOc1ccc(C(=O)Nc2ccncc2)cc1 | 18.4 µM (active) |
| O=C(Nc1cccc(-c2cscn2)c1)C1CCN(Cc2ccsc2)CC1 | inactive |
| COc1ccc(-c2cc(-c3nc(-c4cc(OC)c(OC)c(OC)c4)no3)[nH]n2)c(OC)c1 | 13 µM (active) |
| COc1cccc(/C=N/Nc2ccc(S(=O)(=O)Nc3ccccc3C(=O)O)cc2[N+](=O)[O-])c1O | inactive |
| Cc1ccc(S(=O)(=O)N(CC(=O)NCc2ccco2)c2ccccc2C)cc1 | inactive |
| N#CC(C(N)=O)=C1CCC2(CC1)OCCCCO2 | inactive |
| CC(OC(=O)c1ccc(-n2cnnn2)cc1)C(=O)NCc1ccccc1 (centres undefined) | inactive |

| SMILES | Potency |
| --- | --- |
| CC(C=Cc1ccccc1)=NNS(=O)(=O)c1ccc([N+](=O)[O-])cc1 | inactive |
| COc1cc(C)c(CN2CCc3nnc(C(C)NC(=O)c4cccnc4)n3CC2)cc1C (centres undefined) | inactive |
| c1ccc(C[C@H]2CNCCN2CCC23CC4CC(CC(C4)C2)C3)cc1 | 10.3 µM (active) |
| CC(C)(C)c1ccc(C(=O)NCCn2c(N)c(C#N)c3nc4ccccc4nc32)cc1 | 29.1 µM (active) |
| O=C(NCCCn1ccnc1)Nc1ccc(Cl)cc1Cl | inactive |
| CC(C)CNC(=S)NNC(=O)c1ccccc1OC(F)F | inactive |
| Cc1c(C(=O)NNC(=O)c2ccncc2)oc2ccccc12 | inactive |
| CCN(CC)CCN1C(=O)C(=O)/C(=C(/O)c2ccccc2)C1c1ccccc1F (centres undefined) | inactive |
| Cc1cc(=O)oc2cc(OCC(=O)N3CCN(c4ccc(F)cc4)CC3)c(Cl)cc12 | inactive |
| CCNC(=S)N(CCN(CC)CC)Cc1cc2cc3c(cc2[nH]c1=O)OCCO3 | inactive |
| O=C(NC(=S)Nc1ncccn1)c1ccccc1Br | inactive |
| CCCc1ccc(OCC(=O)NNC(=S)NC(=O)c2ccco2)cc1 | 20.6 µM (active) |
| N#CCC(=O)NC(=O)NCC1CC1 | inactive |
| O=C1CC(Cc2ccccc2)C(=O)N1c1ccc(Cl)cn1 (centres undefined) | inactive |
| COc1ccc(-c2ccc(CN3C(C(C)C)C(=O)N(Cc4cn(CC5CCCCC5)nn4)CCS3(=O)=O)cc2)cn1 (centres undefined) | 23.1 µM (active) |
| COc1cccc(C(CC(=O)NCCN2CCOCC2)NS(=O)(=O)c2ccc(C)cc2)c1OC (centres undefined) | inactive |
| CCOC(=O)/C(C#N)=C/c1ccc(N2CCN(Cc3ccccc3)CC2)cc1 | 20.6 µM (active) |
| COc1ccc(C(=O)OCC(=O)Nc2ccc3[nH]c(=O)[nH]c3c2)c(OC)c1OC | inactive |
| CN(c1cccc(NC(=O)Nc2ccc(Cl)cc2)c1)S(C)(=O)=O | 25.9 µM (active) |
| O=C(c1ccc2c(c1)N(Cc1ccccc1)C(=O)c1ccccc1S2(=O)=O)N1CCCC1 | 23.1 µM (active) |
| O=C(NCCCNC(=O)NC1CCCCC1)NC1CCCCC1 | inactive |
| O=S(=O)(c1ccc(-c2ccno2)s1)N1CCCCC1 | inactive |

| SMILES | Potency |
| --- | --- |
| O=C1[C@H]2[C@@H](c3ccc(C(F)(F)F)cc3)N[C@]3(CCCN(Cc4ccc(Cl)cc4)C3=O)[C@H]2C(=O)N1Cc1ccccc1 | 20.6 µM (active) |
| O=S(=O)(c1ccccc1)c1nc(-c2ccc(Cl)cc2Cl)oc1N1CCCCC1 | 13 µM (active) |
| CN1C(=O)c2ccccc2Sc2ccc(NC(=O)Cc3ccc(Cl)cc3)cc21 | 16.4 µM (active) |
| Cc1cc(C)cc(NC(=O)CSCc2cnn(-c3ccccc3)c2-n2cccc2)c1 | 10.3 µM (active) |
| Cn1c(=O)c2c(nc(NCc3ccccc3)n2CC(N)=O)n(C)c1=O | inactive |
| COCc1c(C(=O)N/N=C(\C)c2ccncc2)nnn1-c1nonc1N | inactive |
| NC(=O)CCC(NS(=O)(=O)c1ccc(Cl)cc1)C(=O)NCc1ccccc1Cl (centres undefined) | inactive |
| CCOc1c(CNCc2ccc(C(=O)O)cc2)cccc1OC | inactive |
| O=C(c1ccco1)N1CCN(C(=O)c2cc(-c3ccccc3F)no2)CC1 | inactive |
| CCOc1ccc(NC(=O)CN(C)CC(=O)NC(C)c2ccccc2)cc1OCC (centres undefined) | inactive |
| CC1CCN(CCCNC(=O)CN2C(=O)CSc3ccc(S(=O)(=O)N4CCCCC4)cc32)CC1 | inactive |
| CCCc1cc(=O)oc2c(C)c(OCC(=O)Nc3ccccn3)ccc12 | inactive |
| CCCCc1nc(SCC(=O)Nc2nnc(C(C)C)s2)n[nH]1 | inactive |
| CCOC(=O)CSc1nnc(CNC(=O)c2cccs2)n1-c1ccccc1 | inactive |
| CSc1sc(C(=O)NC(=O)NCc2cccnc2)c(C)c1-c1ccon1 | inactive |
| CCCCOc1ccc(C(=O)NCc2ccncc2)cc1 | inactive |
| CSc1nnc(-c2ccncc2)n1CCCN1CCCC1=O | inactive |
| CC1CCN(Cc2nc(-c3ccc(Cl)cc3)no2)CC1 | inactive |
| O=C(c1ccco1)n1nc(-c2ccc(Cl)cc2)nc1NCc1ccccc1 | 18.4 µM (active) |
| O=c1c2ccccc2nc2n1C1(CCCCC1)Cc1ccccc1-2 | 16.4 µM (active) |
| CC1=NN(c2cccc(Cl)c2)C(=O)C12CC(C)=C(C)CS2 (centres undefined) | inactive |
